Results filed as inconclusive are left out. Active and inactive are the calls of the source. The call rests on the fitted dose curve; in most records, active means well fitted curve in the direction sought with a large enough effect; inconclusive means small, poorly fitted or top-dose-only effect, or another doubt; inactive means no such curve, though single readings can be large; an effect the other way counts as inactive or inconclusive.
Tests used:
[1] = target: Cellular tumor antigen p53 (Homo sapiens) (UniProt P04637); test: Primary qHTS for small molecule compounds that upregulate eGFP-tagged delta133p53alpha (in N-terminal) cells. (AID 2060322); conditions: NCI-H358 eGFP-delta133p53alpha fluorescence, 24 h; activation: active compounds read high;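 further: cells pre-induced with doxycycline then dosed without doxycycline; series mostly up to about 56 µM; 0% = DMSO vehicle and 100% = reference activator; nearly all actives have a fitted effect of over 75% in size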
Procedure, shortened: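 NCI-H358 cells pre-induced 24 h with 10 ng/ml doxycycline for eGFP-delta133p53alpha, plated dox-free and exposed 24 h at 37C to titrated compounds. Fixed, Hoechst-stained; gated GFP peak intensity by laser scanning cytometry, normalized to DMSO (0%) and 57.5 uM 5-azacytidine (100%).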

[2] = target: Aldehyde dehydrogenase, mitochondrial (Homo sapiens) (UniProt P05091); test: qHTS for Inhibitors of the Aldehyde Dehydrogenase Family (ALDH2) Primary screen (AID 2061308);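 further: plate controls were vehicle for no effect and reference inhibitor for full effect; nearly all actives have a fitted effect of over 55% in size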
[3] = target: Retinaldehyde dehydrogenase 3 (Homo sapiens) (UniProt P47895); test: qHTS for Inhibitors of the Aldehyde Dehydrogenase Family (ALDH1A3) Primary screen (AID 2061315);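 further: plate controls were DMSO vehicle for no effect and reference inhibitor for full effect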

Cellular tumor antigen p53 (Homo sapiens), sequence (P04637 whole entry, looked up): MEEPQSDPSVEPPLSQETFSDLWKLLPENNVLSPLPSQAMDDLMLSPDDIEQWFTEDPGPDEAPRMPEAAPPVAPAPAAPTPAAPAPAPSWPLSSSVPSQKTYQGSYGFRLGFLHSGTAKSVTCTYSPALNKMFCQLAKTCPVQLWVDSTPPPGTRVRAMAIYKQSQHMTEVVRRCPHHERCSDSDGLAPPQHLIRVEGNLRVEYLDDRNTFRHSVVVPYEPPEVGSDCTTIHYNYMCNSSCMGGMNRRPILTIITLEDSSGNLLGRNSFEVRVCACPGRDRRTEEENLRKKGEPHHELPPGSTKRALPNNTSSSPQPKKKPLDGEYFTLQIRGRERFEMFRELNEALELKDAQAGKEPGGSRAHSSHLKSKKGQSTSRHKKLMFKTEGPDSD

COc1ccc(C2Oc3c(OC)cc(CCCO)cc3C2COC2OC(CO)C(O)C(O)C2O)cc1OC (stereo unspecified)
inactive: activation [1] -3.82% | Potency [2] | Potency [3]

C[C@@H]1O[C@@H](OC(=O)Cc2ccccc2)[C@H](O)[C@H](O)[C@H]1O
inactive: activation [1] 17% | Potency [2] | Potency [3]

CO[C@@]12CC3[C@@H]([C@@H](O)[C@@H](OC(C)=O)C4[C@](C)(COC(C)=O)CCC[C@]34C)[C@@H](C)C1=CC(=O)O2 (stereo partly specified)
inactive: activation [1] -3.05% | Potency [2] | Potency [3]

O=c1cc(N2CCN(c3cccc(C(F)(F)F)c3)CC2)[nH]c(=O)n1C1CCCCC1
inactive: activation [1] 25% | Potency [2] | Potency [3]

O=C(O)Cc1cccc(-c2cc(CCCCCCc3ccc(O[C@H]4O[C@H](CO)[C@@H](O)[C@H](O)[C@@H]4O)c(-c4cccc(CC(=O)O)c4)c3)ccc2O[C@H]2O[C@H](CO)[C@@H](O)[C@H](O)[C@@H]2O)c1
inactive: activation [1] 4.33% | activity change, negative = inhibition [2] -4.79% [at 0.464 µM] | activity change, negative = inhibition [3] -13.7% [at 0.464 µM]

C/C(=C\C=C\C(C)C1CCC2(C)C3CCC4C(C)(C)C(=O)CCC45CC35CCC12C)C(=O)O (stereo unspecified)
inactive: activation [1] 5.36% | Potency [2] | Potency [3]

CC(C)c1ccc2c(c1)C(O)CC1C(C)(CO)CCCC21C (stereo unspecified)
inactive: activation [1] -12.5% | Potency [2] | Potency [3]
